Measured values as given in PubChem BioAssay.

Each molecule was assayed against Calmodulin-1 (Homo sapiens) (UniProt P0DP23) (assay: CALM1 binders on microarrays, EGTA buffer, profiling panel, biochemical, small-molecule microarray, Cy5-labelled CALM1 (AID 1111;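 further: labelled calmodulin applied in Tris saline Tween buffer holding calcium plus EGTA and DTT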)). Settings: Cy5-CALM1 binding fluorescence, higher = more signal.
With `COc1cc2c(cc1O)C(C)N(Cc1cccc(OC(F)(F)F)c1)CC2` (centres undefined) the composite z-score was 0.854. `CC(C)N1C(=O)C[C@@](C(=O)NCc2ccccc2)(c2ccc([N+](=O)[O-])cc2)[C@H]1c1ccc(CO)cc1` gave a composite z-score of -0.47. For `CCCN1C(=O)[C@]2(COC(c3ccc(OCCCO)cc3)=N2)Cc2ccccc21`, the composite z-score was 1.11. `COC(=O)C(CC#Cc1ccc2c(c1)[C@]1(C(=O)N2)[C@H](c2ccc(OCCO)cc2)N2[C@H](c3ccccc3)[C@H](c3ccccc3)OC(=O)[C@H]2[C@@H]1C(=O)NC[C@H](O)c1ccccc1)C(=O)OC` showed a composite z-score of 0.794. For `O=C1C2C=CC(C(O)c3ccc(B(O)O)cc3)N(Nc3ccccc3)C2C(=O)N1c1ccccc1` (centres undefined), the composite z-score was 0.883. Molecule `O=C1O[C@H](c2ccccc2)[C@H](c2ccccc2)N2[C@H]1[C@@H](C(=O)NC[C@H](O)c1ccccc1)[C@]1(C(=O)Nc3ccc(C#CCCO)cc31)[C@H]2c1ccc(O)cc1` has a composite z-score of -0.6. In the case of `O=C1O[C@@H](c2ccccc2)[C@@H](c2ccccc2)N2[C@@H](c3ccc(O)cc3)[C@]3(C(=O)Nc4ccc(C#CC5=CCCCC5)cc43)[C@@H](C(=O)O)[C@H]12`, the composite z-score is reported as 2.02. Work on `CCOC(=O)C1=CCC(c2ccc(C#N)cc2)N(S(=O)(=O)c2ccc(C)cc2)C1` (centres undefined) yielded a composite z-score of 2.02. With `CCN(CC)c1ccc(N2CC=CC34O[C@@H]5C=CCCOC(=O)C5[C@H]3C(=O)N(CCCCCO)[C@@H]4C2=O)cc1` (some centres undefined) the composite z-score was -1.15. `COc1c(C)cc(-c2cc3c(c(-c4ccc(Oc5ccccc5)cc4)n2)[Si](C(C)C)(C(C)C)OC3)cc1C` gave a composite z-score of 0.354. Molecule `CCOC(=O)C[C@H]1[C@H](OC(=O)c2ccc(-c3ccccc3)cc2)[C@@H](NC(=O)c2ccc3ccccc3c2)c2cc(OCCCO)ccc2N1C(=O)Cc1ccc(OC)cc1` has a composite z-score of 0.868. Molecule `CC(C)C(=C=CC[C@@H](O)c1ccccc1OCCO)C[C@@H](O)c1ccccn1` has a composite z-score of -0.178. `CN(C)C(=O)[C@@]1(CCC(=O)OC(C)(C)C)N=C(c2ccc(OCCCO)cc2)O[C@H]1c1ccccc1` was tested, and the composite z-score was 1.03. With `C=CCN1C(=O)[C@]2(O[C@H](CCO)[C@@H]([Si](C)(C)c3ccc(OC)cc3)[C@@H]2C)c2cc(NC(=O)[C@H](C)O)ccc21` the composite z-score was 0.737. `Cc1ccc(S[C@]2(C(=O)NCCN3CCOCC3)CC(=O)N(Cc3cc(C(F)(F)F)cc(C(F)(F)F)c3)[C@@H]2c2ccc(CO)cc2I)cc1` gave a composite z-score of -0.452. In the case of `CCOC(=O)C[C@H]1[C@H](OC(=O)c2ccc(C(=O)c3ccccc3)cc2)[C@@H](NC(=O)C2CCCCC2)c2cc(OCCCO)ccc2N1C(=O)c1ccccc1`, the composite z-score is reported as 0.541. `CC(C)(C)N1CC=CC23O[C@@H]4/C=C\CCCOC(=O)C4[C@H]2C(=O)N(CCO)[C@@H]3C1=O` (some centres undefined) showed a composite z-score of -0.0083. Work on `CC1CC/C=C\[C@H]2OC34C=CCN(Cc5ccccc5)C(=O)[C@H]3N(CCCCCO)C(=O)[C@@H]4C2C(=O)O1` (some centres undefined) yielded a composite z-score of -0.457.

These molecules were tested against Calmodulin-1 (Homo sapiens) (UniProt P0DP23) (assay: calcium-bound CALM1 binders on microarrays, profiling panel, artefact control for SMM control-protein annotation, biochemical, small-molecule microarray, Cy5-labelled CALM1, plus calcium (AID 1112;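 further: score merges spot fluorescence with signal to noise from triplicate slides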)). Settings: Cy5-CALM1 binding fluorescence, higher = more signal.
Molecule `COC(=O)c1c(CC[C@@H](CO)NC(=O)N[C@@H](Cc2ccccc2)Cn2cc(C3(O)CCCCC3)nn2)oc(C(C)=O)c1C(=O)OC` has a composite z-score of -0.36. `Cc1ccc(S[C@]2(C(=O)NCc3ccccc3)CC(=O)N(Cc3ccccc3Cl)[C@@H]2c2ccc(CO)cc2I)cc1` showed a composite z-score of 0.137. For `COCCOC(=O)N1C(=O)[C@@]2(c3cc(C#Cc4ccc(OC)cc4)ccc31)[C@H](C(=O)N1CCN(c3ncccn3)CC1)[C@H]1C(=O)O[C@H](c3ccccc3)[C@H](c3ccccc3)N1[C@@H]2c1ccc(O)cc1`, the composite z-score was 0.217. `CC(C)(C)OC(=O)CC[C@@]1(C(=O)NCCN2CCOCC2)N=C(c2ccc(OCCCO)cc2)O[C@@H]1c1ccccc1` was tested, and the composite z-score was 0.53. `COCCOC(=O)N1C(=O)[C@@]2(c3cc(C#CC4(O)CCCCCC4)ccc31)[C@H](C(=O)N1CCCCCCC1)[C@H]1C(=O)O[C@H](c3ccccc3)[C@H](c3ccccc3)N1[C@@H]2c1ccccc1OCCO` showed a composite z-score of 1.22. `CC(C)c1ccc(NN2C(C(O)c3c(F)cccc3Cl)C=CC3C(=O)N(c4ccccc4)C(=O)C32)cc1` (centres undefined) showed a composite z-score of 0.98. With `O=C1OCC=C[C@H]2OC34C=CCN(c5ccc6ccccc6c5)C(=O)[C@H]3N(CCCO)C(=O)[C@@H]4[C@@H]12` (some centres undefined) the composite z-score was 0.172. Molecule `CCCCC(CC)C(O)C1C=CC2C(=O)N(c3ccccc3)C(=O)C2N1Nc1ccccc1` (centres undefined) has a composite z-score of 0.831. For `O=C1C=CC(=O)[C@@H]2CC(COc3ccccc3)=C3[C@@H](CCc4ccccc4)OB(O)C[C@@H]3[C@H]12`, the composite z-score was -1.09. With `NC(=O)NCC#Cc1ccc2c(c1)[C@]1(C(=O)N2)[C@H](C(=O)NC[C@H](O)c2ccccc2)[C@H]2C(=O)O[C@H](c3ccccc3)[C@H](c3ccccc3)N2[C@@H]1c1ccc(O)cc1` the composite z-score was 0.916. `COC(=O)[C@@]1(Cc2ccccc2)[C@H]2c3cc(C(=O)N(C)C)n(Cc4c(-c5ccccc5)noc4C)c3C[C@H]2CN1C(=O)c1ccccc1` gave a composite z-score of 0.954. In the case of `[N-]=[N+]=Nc1ccccc1[C@H]1OC(c2ccc(OCCCO)cc2)=N[C@@]1(CCS(=O)(=O)c1ccccc1)C(=O)O`, the composite z-score is reported as 0.373. `COCCCNC(=O)[C@@]1(C)c2ccccc2C(=O)N(Cc2cc(C(F)(F)F)cc(C(F)(F)F)c2)[C@H]1c1ccc(CO)cc1` showed a composite z-score of 0.378. Molecule `CC(C)(C)N1CC=CC23O[C@@H]4C=CCOC(=O)[C@@H]4[C@H]2C(=O)N(CCCCCO)[C@@H]3C1=O` (some centres undefined) has a composite z-score of -0.0669. `CC(C)N1C(=O)c2ccccc2[C@@H](C(=O)NCCCN(C)C)[C@@H]1c1ccc(CO)cc1` was tested, and the composite z-score was 0.0647. For `COc1ccc(C(=O)Nc2cccc(CN3C(=O)[C@]4(O[C@H](CC(=O)N5CCC[C@H]5CO)[C@@H]([Si](C)(C)c5ccc(OC)cc5)[C@@H]4C)c4ccccc43)c2)cc1`, the composite z-score was 0.252. `O=C(CS)NCCCCCCNC(=O)[C@@H]1C[C@@H]2C(=O)N3CCC[C@H]3C(=O)N2[C@@H]1c1ccc(O)cc1` was tested, and the composite z-score was 0.0689. `C=C[C@@H](COC(C)=O)N(Cc1ccccc1[N+](=O)[O-])S(=O)(=O)c1ccc(Br)cc1` was tested, and the composite z-score was -0.0348. For `COc1cc2c(cc1O)C(C)N(Cc1cccc(OC(F)(F)F)c1)CC2` (centres undefined), the composite z-score was 0.938. For `CC(C)N1C(=O)C[C@@](C(=O)NCc2ccccc2)(c2ccc([N+](=O)[O-])cc2)[C@H]1c1ccc(CO)cc1`, the composite z-score was -0.602. With `CCCN1C(=O)[C@]2(COC(c3ccc(OCCCO)cc3)=N2)Cc2ccccc21` the composite z-score was 0.599. `COC(=O)C(CC#Cc1ccc2c(c1)[C@]1(C(=O)N2)[C@H](c2ccc(OCCO)cc2)N2[C@H](c3ccccc3)[C@H](c3ccccc3)OC(=O)[C@H]2[C@@H]1C(=O)NC[C@H](O)c1ccccc1)C(=O)OC` gave a composite z-score of 0.524. For `O=C1C2C=CC(C(O)c3ccc(B(O)O)cc3)N(Nc3ccccc3)C2C(=O)N1c1ccccc1` (centres undefined), the composite z-score was 0.665. Work on `O=C1O[C@H](c2ccccc2)[C@H](c2ccccc2)N2[C@H]1[C@@H](C(=O)NC[C@H](O)c1ccccc1)[C@]1(C(=O)Nc3ccc(C#CCCO)cc31)[C@H]2c1ccc(O)cc1` yielded a composite z-score of -0.158. With `O=C1O[C@@H](c2ccccc2)[C@@H](c2ccccc2)N2[C@@H](c3ccc(O)cc3)[C@]3(C(=O)Nc4ccc(C#CC5=CCCCC5)cc43)[C@@H](C(=O)O)[C@H]12` the composite z-score was 0.999. `CCOC(=O)C1=CCC(c2ccc(C#N)cc2)N(S(=O)(=O)c2ccc(C)cc2)C1` (centres undefined) showed a composite z-score of 0.536. In the case of `CCN(CC)c1ccc(N2CC=CC34O[C@@H]5C=CCCOC(=O)C5[C@H]3C(=O)N(CCCCCO)[C@@H]4C2=O)cc1` (some centres undefined), the composite z-score is reported as -1.45. `COc1c(C)cc(-c2cc3c(c(-c4ccc(Oc5ccccc5)cc4)n2)[Si](C(C)C)(C(C)C)OC3)cc1C` showed a composite z-score of 0.777. `CCOC(=O)C[C@H]1[C@H](OC(=O)c2ccc(-c3ccccc3)cc2)[C@@H](NC(=O)c2ccc3ccccc3c2)c2cc(OCCCO)ccc2N1C(=O)Cc1ccc(OC)cc1` gave a composite z-score of 0.171. With `CC(C)C(=C=CC[C@@H](O)c1ccccc1OCCO)C[C@@H](O)c1ccccn1` the composite z-score was -0.34. For `CN(C)C(=O)[C@@]1(CCC(=O)OC(C)(C)C)N=C(c2ccc(OCCCO)cc2)O[C@H]1c1ccccc1`, the composite z-score was 1. In the case of `C=CCN1C(=O)[C@]2(O[C@H](CCO)[C@@H]([Si](C)(C)c3ccc(OC)cc3)[C@@H]2C)c2cc(NC(=O)[C@H](C)O)ccc21`, the composite z-score is reported as -0.217. With `Cc1ccc(S[C@]2(C(=O)NCCN3CCOCC3)CC(=O)N(Cc3cc(C(F)(F)F)cc(C(F)(F)F)c3)[C@@H]2c2ccc(CO)cc2I)cc1` the composite z-score was 0.492. For `CCOC(=O)C[C@H]1[C@H](OC(=O)c2ccc(C(=O)c3ccccc3)cc2)[C@@H](NC(=O)C2CCCCC2)c2cc(OCCCO)ccc2N1C(=O)c1ccccc1`, the composite z-score was -0.0224. Molecule `CC(C)(C)N1CC=CC23O[C@@H]4/C=C\CCCOC(=O)C4[C@H]2C(=O)N(CCO)[C@@H]3C1=O` (some centres undefined) has a composite z-score of 0.443. For `CC1CC/C=C\[C@H]2OC34C=CCN(Cc5ccccc5)C(=O)[C@H]3N(CCCCCO)C(=O)[C@@H]4C2C(=O)O1` (some centres undefined), the composite z-score was 0.163.
